High-throughput results: PubChem, National Center for Advancing Translational Sciences (NCATS)
Rows were chosen to be rich in hits. Some 21% of all compounds tested hit in one or more screens of this group.
Pf growth 48h: Primary qHTS for delayed death inhibitors of the malarial parasite plastid, 48 hour incubation. P. falciparum luciferase growth in erythrocytes, 48 h. Potency, µM (top dose mostly 28.7 µM), actives largely listed as inhibitors. 5.9% of 310,000 active. AID 504832, 2011
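Firefly luciferase activity from engineered P. falciparum reports growth; inhibitors lower the luminescent signal. Cultures contained 2% hematocrit erythrocytes at 0.1% final parasitemia.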
Pf growth 96h: Primary qHTS for delayed death inhibitors of the malarial parasite plastid, 96 hour incubation. AID 504834, 2011. 6.9% of 320,000 active. P. falciparum luciferase reporter growth, 96 h. Potency, µM (highest dose often 28.7 µM), usual class: inhibitors
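Infected RBCs, 2% Hct / 0.05% parasitemia final; luciferase-reporter P. falciparum; cpd 96 h, 37 C, 5% CO2; luciferase detection reagent; luminescence.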
Shiga toxin inh: A qHTS for Small Molecule Inhibitors of Shiga Toxin | inhibition, % at 38.7 µM | AID 2315, 2010 | Vero cells, Shiga toxin protein synthesis inhibition reporter | 9.2% of 290,000 active; in the data active means inhibition mostly above about 28%, no sharp cut-off; inactive means mostly below about 43%
NS1 inh: qHTS Assay for Inhibitors of Influenza NS1 Protein Function. AID 2326, 2010. Potency, µM (doses to about 46.1 µM). 0.4% of 270,000 active; calls by dose curve; further: actives are rising curves; nearly all actives have a fitted effect of over 50% in size
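OD600 was taken as the measure of yeast growth restored by compound in an NS1-expressing S. cerevisiae strain. Cells had been washed out of glucose medium and diluted 1:100 into galactose -URA medium, pH 6.0.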
Giardia FBPA inh: qHTS Assay for Inhibitors of Fructose-1,6-bisphosphate Aldolase from Giardia Lamblia. A8B2U2. purified Giardia FBPA. Potency, µM (top dose mostly 59.6 µM), actives largely listed as inhibitors. 0.71% of 290,000 active. AID 2451, 2010; further: nearly all actives have a fitted effect of over 55% in size
Target sequence (A8B2U2 whole entry, looked up): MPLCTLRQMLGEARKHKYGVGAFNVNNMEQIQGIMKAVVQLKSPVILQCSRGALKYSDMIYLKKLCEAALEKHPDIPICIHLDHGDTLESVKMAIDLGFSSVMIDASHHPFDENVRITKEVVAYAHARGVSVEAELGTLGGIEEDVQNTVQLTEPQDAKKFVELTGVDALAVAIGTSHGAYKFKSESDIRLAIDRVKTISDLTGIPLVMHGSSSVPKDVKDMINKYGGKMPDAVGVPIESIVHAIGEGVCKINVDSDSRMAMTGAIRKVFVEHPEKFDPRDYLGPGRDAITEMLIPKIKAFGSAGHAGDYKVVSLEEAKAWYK
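Giardia FBPA (40 nM reagent) was preincubated 10 min at RT with compound (up to 57.5 uM final), then substrate plus GAPDH/TPI/NAD/arsenate coupling system with diaphorase/resazurin was added; resorufin fluorescence (525/598 nm) was read after 20 min.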
Cycloheximide cs: Cycloheximide Counterscreen for Small Molecule Inhibitors of Shiga Toxin | 12% of 300,000 active | AID 2314, 2010 | cell reporter, cycloheximide protein synthesis inhibition counterscreen | max response, %; in the data active means max response mostly above about 13%, no sharp cut-off; inactive means mostly below about 14%; further: read at 38.3 µM for the half of the compounds with a filed dose
Hits are given with their value; 0 = inactive; ? = inconclusive; - = not tested or not shown; [ ] = remark or other dose. Unless noted, the call rests on the fitted dose curve; in most records, active means well fitted curve in the direction sought with a large enough effect; inconclusive means small, poorly fitted or top-dose-only effect, or another doubt; inactive means no such curve, though single readings can be large; an effect the other way counts as inactive or inconclusive.

SMILES | Pf growth 48h | Pf growth 96h | Shiga toxin inh | NS1 inh | Giardia FBPA inh | Cycloheximide cs
CCCNC(=O)C(Cc1ccc(I)cc1)NC(=O)c1ccc(C#N)cc1 (stereo not given) | 0 | ? | - | - | - | -
CCn1nnc(NC(=O)c2sc3ccccc3c2Cl)n1 | 0 | 0 | 65.7 | 0 | 0 | 42.3
O=C(Nc1cc(=O)[nH]c2nc(-c3ccc(Cl)cc3)nn12)c1ccccc1 | 0.59µM | 0.33µM | 0 | 0 | 0 | 0
OC1CCC(NC(=S)Nc2ccc(SC(F)F)cc2)CC1 (stereo not given) | 0 | 0 | 75 | - | 0 | 36
NC(=O)CSc1nnc(NC(=O)C23CC4CC(CC(C4)C2)C3)s1 | 0 | 0 | 0 | 0 | 0 | 36
O=C(Nc1ccccc1)c1cc2ccccc2c(=O)s1 | 0 | 0 | 36 | 0 | 0 | 41
CCN1CCN(CCCNC(=O)c2cc3c(s2)-c2ccccc2OC3)CC1 | ? | ? | 0 | 0 | 0 | 0
CN(CC(=O)Nc1c(Cl)cccc1Cl)C(=O)CNC(=O)c1ccc2ccccc2c1 | 0 | 0 | - | - | - | -
O=C(Nc1cccc(F)c1)N1CCC(c2ccccc2)CC1 | ? | 0 | 74 | 0 | 0 | 41
O=C(Nn1cnnc1)c1cc(-c2cccc(Br)c2)nc2ccccc12 | 0 | 0 | 0 | 0 | 0 | 0
CCOc1ccc(NC(=O)c2cc(F)c(F)cc2Cl)cc1OCC | 0 | 0 | 0 | - | 0 | 0
COc1ccc(NC(=O)/C(C#N)=C/c2ccc[nH]2)c(OC)c1 | 0 | 0 | 0 | 0 | - | 0
O=C(c1cc(Sc2ccc(Cl)cc2)nc2ccccc12)N1CCN(c2ccccn2)CC1 | 12µM | 0 | 0 | - | 0 | 0
COc1ccc(-c2cc(C(F)(F)F)nc(S(=O)(=O)CCCC(=O)Nc3cccnc3Cl)n2)cc1OC | 11.7µM | 0 | 0 | - | 0 | 19.3
CC(=O)Nc1ccc(NC(=O)CCNC(=O)c2ccccc2Cl)cc1 | 0[0.00184 µM] | 0 | 0 | 0 | 0 | 0
O=c1c2ccccc2nc(SCc2nc3ccccc3s2)n1CCCO | 0 | 0 | 137.4 | 0 | 0 | 46.4
O=C(Nc1cccnc1)c1ccc(NC(=O)c2ccco2)cc1 | 0 | - | 0 | 0 | 0 | 19
O=C1CCCC(=O)N1c1ccc(O)cc1 | 0 | 12µM | 0 | 0 | 0 | 0
COc1ccc(/C=C/c2nc(-c3ccccc3)cc(=O)[nH]2)cc1 | ? | 0 | 0 | 0 | 0 | 0
Fc1ccc(-c2nc3ccccn3c2NCc2ccc3c(c2)OCO3)cc1 | 8.28µM | 0 | 0 | - | 0 | 0
c1ccc(N2CCN(c3ccccc3)C2c2cccnc2)cc1 | 3.7µM | 0 | 48 | 0 | 0 | 26
CN(CCc1ccccc1)C(=O)c1cc(COc2ccc(F)cc2Cl)on1 | 0 | ? | 74 | 0 | - | 43
CCOC(=O)N1CCN(c2ccc(C(C)=O)cc2F)CC1 | ? | ? | 0 | 0[9.22 µM] | 0 | 0
CCCC(=O)NC(=S)Nc1cccc(Cl)c1N1CCCCC1 | 7.38µM | 8.28µM | 0 | 0 | 0 | 0
CN(C)S(=O)(=O)c1ccc2c(c1)C(=NO)c1cc(S(=O)(=O)N(C)C)ccc1-2 | 0 | 2.6µM | 0 | 0 | 0 | 0
SMILES | Pf growth 48h | Pf growth 96h | Shiga toxin inh | NS1 inh | Giardia FBPA inh | Cycloheximide cs
COc1cc([C@@H]2c3cc4c(cc3[C@@H](O)[C@@H](CO)[C@@H]2CO)OCO4)cc(OC)c1O[Si](C)(C)C(C)(C)C | 9.28µM | ? | 0 | 0 | 0 | 0
CCCCOc1ccc(C2CC(=O)N(C)C2=O)cc1 (stereo not given) | 0 | 0 | 32 | 0 | 0 | 20
COc1cccc(NC(=O)CN(C)C(=O)Cn2c(=O)oc3ccccc32)c1 | 0 | ? | - | - | - | -
CCCn1nnc(NC(=O)c2ccc(-c3ccccc3)cc2)n1 | ? | ? | 100 | 0 | 0 | 21
COC(=O)c1ccc(C(=O)N=c2sccn2C)cc1 | 0 | 0 | 79 | 0 | 0 | 40
Cc1ccccc1OCC(=O)NCCCNC(=O)c1ccccn1 | 0 | 0 | 0 | 0 | 0 | 0
CCC1=C(C[C@H]2NCCc3ccccc32)C[C@@H]2c3cc(OC)c(OC)cc3CCN2C1 | - | - | - | 0 | - | -
O=C(c1cccc(-c2nnc(-c3ccccc3)o2)c1)N1CCCCCC1 | 0 | - | 102 | 0 | 0 | 37
Cc1ccc(C(C)C)c(OCCCN(C)Cc2ccccc2)c1 | 13µM | ? | 0 | 0 | 0 | 0
CCOc1cc(CNCCc2ccc(S(N)(=O)=O)cc2)ccc1OCc1ccccc1 | ? | ? | 0 | 0 | - | 0
